# FBA Mtb inh – Mtb fructose-bisphosphate aldolase inhibition; P9WQA3; purified M. tuberculosis FBA, fluorescence read-out; inhibition, % at 1 µM; 360,000 compounds, 2.3% hits; AID 588726
# GDH-TPI counter-1 – GDH-TPI coupled enzyme inhibition counter-screen. inhibition, % at 4.8 µM. AID 588335. GDH-TPI coupled enzyme counterscreen, NADH absorbance. 360,000 compounds, 1.2% hits; in the data active = inhibition above about 30%
# BoNT-F LC inh – BoNT F light chain protease inhibition | Multiplex microsphere protease cleavage assay, flow cytometry | inhibition, % at 10 µM | 360,000 compounds, 0.22% hits; in the data active = inhibition above about 35%, passing the limit was not always enough; inconclusive = no clear call, values can overlap the other calls
# Bead autofluor – counter-screen for toxin protease inhibitors: compound fluorescence | compound autofluorescence counterscreen, microsphere flow cytometry; hits give high values | fluorescence intensity (no concentration beside the values) | 360,000 compounds, 3.1% hits | AID 624483; in the data active = fluorescence intensity above about 16000; inconclusive = no clear call, values can overlap the other calls
# BoNT-A LC inh2 – blocks Botulinum neurotoxin A light chain protease; inhibition, % at 10 µM; 360,000 compounds, 0.17% hits; multiplex microsphere protease substrate cleavage, flow cytometry; AID 588499; in the data active = inhibition above about 30%; inconclusive = no clear call, values can overlap the other calls
# Anthrax LF inh2 – inhibitors of Bacillus anthracis lethal factor protease | AID 588501 | P15917 | inhibition, % at 10 µM | multiplex microsphere protease cleavage assay, LF | 360,000 compounds, 0.12% hits; in the data active = inhibition above about 30%; inconclusive = no clear call, values can overlap the other calls
# Mtb FBA confirm – confirmation of M. tuberculosis fructose-bisphosphate aldolase inhibitors; 5,600 compounds, 78% hits; purified M. tuberculosis FBA, fluorescence read-out; inhibition, % at 1 µM; shares compounds with FBA Mtb inh; AID 651616
# GDH-TPI counter-2 – counter-screen for M. tuberculosis FBA inhibitors: GDH-TPI coupled enzyme inhibition; shares compounds with FBA Mtb inh; GDH-TPI coupled enzyme counterscreen, fluorescence; inhibition, % at 1 µM; 5,600 compounds, 81% hits; AID 652141; in the data active = inhibition above about 10%
# Numbers stand for hits; – = inactive; ? = inconclusive; · = not tested or not shown; + = active, no number. Sampled rows, rich in hits. Any-hit rate of the full collection: about 6.6%. Rule as the data show it, unless noted: active = inhibition above about 27%; inactive = the rest.
SMILES,FBA Mtb inh,GDH-TPI counter-1,BoNT-F LC inh,Bead autofluor,BoNT-A LC inh2,Anthrax LF inh2,Mtb FBA confirm,GDH-TPI counter-2
Cc1oc2cc(O)ccc2c(=O)c1Oc1ccc2ccccc2c1,111,–,–,–,–,–,53,38
CCCCCCNS(=O)(=O)c1ccc(NC(=O)C2CCCO2)cc1 (centres undefined),–,–,–,–,–,–,·,·
COc1ccc(N2C(=O)c3ccccc3NC2c2ccc(NC(C)=O)cc2)c(OC)c1 (centres undefined),42,–,–,–,–,–,91,64
Cc1cc(C)c2nc(-c3ccccn3)cc(C(=O)NCc3ccco3)c2c1,51,–,–,–,–,–,+,199
CC1CN(CCCOc2ccc([N+](=O)[O-])cc2)CC(C)O1 (centres undefined),–,–,–,–,–,–,·,·
Cc1ccc(S(=O)(=O)Oc2ccc(C3C4=C(CCCC4=O)N(CCC(=O)O)C4=C3C(=O)CCC4)cc2Cl)cc1,110,–,–,–,–,–,–,–
COC(=O)CC(=O)CSc1nc2c(cc1C#N)CCCCC2,39.1,–,–,–,–,–,140.7,97.8
O=C(O)C1CSC(c2ccc3c(c2)OCO3)N1 (centres undefined),42,–,–,–,–,–,–,–
CCOc1ccc(-n2cnc3scc(-c4ccc(OC)c(OC)c4)c3c2=O)cc1,28,–,–,–,–,–,30,21
O=C(/C=C/[C@H]1O[C@@H](n2ccc(=O)[nH]c2=O)[C@H](O)[C@@H]1O)NCc1cccnc1,–,·,–,–,–,–,·,·
Cc1cc(S(=O)(=O)NCc2ccc3c(c2)OCO3)ccc1F,87,–,?,–,–,–,74,96
CC(C)C[C@H]1CNC(=S)N1CC1CCCN1C[C@H](CC(C)C)N1C[C@H](CC(C)C)N(CCc2ccccc2)C1=S (some centres undefined),–,–,–,–,–,–,·,·
O=C1C(C=Nc2ccccc2)=C(O)c2ccccc21,–,–,–,–,–,–,·,·
Cc1ccccc1-c1nc(C#N)c(N2CCCCC2)o1,70,–,–,–,–,–,–,–
OC[C@@H]1[C@@H](c2ccc(Cl)cc2)C(c2cccc(Cl)c2)=NN1c1ccccc1,63,–,–,–,–,–,158,102
Cc1ccc(Oc2ccc(NC(=O)CSc3n[nH]c(N)n3)cc2)cc1,32,–,–,–,–,–,–,–
CCc1cc(=O)oc2c(C)c(OC(C)C(=O)N3CCC[C@@H]3C(=O)O)ccc12 (some centres undefined),42,–,–,–,–,–,54,61
O=C(Nc1nnc(/C=C/c2ccccc2)s1)c1ccco1,34,74,?,–,–,–,–,–
O=S(=O)(NCc1ccc2c(c1)OCO2)c1ccc(F)c(F)c1,–,–,–,–,–,–,·,·
COc1ccc(CC(=O)Oc2ccc(F)c(F)c2)cc1S(=O)(=O)N1CCOCC1,–,–,–,–,–,–,·,·
CCCOc1cccc(NC(=O)OC2CCN(C)CC2)c1,–,–,–,–,–,–,·,·
CCOC1=C2CN(S(=O)(=O)c3ccc(C)cc3)[C@H](c3ccccc3)C[C@H]2[C@H]2C(=O)N(c3ccccc3)C(=O)[C@H]2C1,–,·,–,–,–,–,·,·
Cc1cc2oc(=O)c(CC(=O)NCCCO)c(C)c2c2occ(C(C)(C)C)c12,31,–,–,–,–,–,57,54
COc1cc(-c2nc(-c3ccccc3)c(-c3ccc(F)cc3)[nH]2)cc2c1OCO2,31,–,–,–,–,–,103,71
CC1CC(C)CN(S(=O)(=O)c2ccc3c(c2)CC(=O)N3)C1 (centres undefined),–,–,·,·,·,·,·,·
SMILES,FBA Mtb inh,GDH-TPI counter-1,BoNT-F LC inh,Bead autofluor,BoNT-A LC inh2,Anthrax LF inh2,Mtb FBA confirm,GDH-TPI counter-2
COc1cc(C(=O)Nc2nnc(C3CC3)s2)ccc1OCc1c(C)noc1C,–,–,–,–,–,–,·,·
O=C1CC(c2ccccc2)CC2=C1C1(CCCC1)N=C(Nc1nc3ccccc3o1)N2 (centres undefined),–,–,–,–,–,–,·,·
Cc1ccc(C)c(S(=O)(=O)NCC(c2ccco2)N2CCc3ccccc3C2)c1 (centres undefined),74,–,–,–,–,–,81,74
CC(C)c1ccc(S(=O)(=O)N2CCN(CC(O)CN3CCOCC3)CC2)cc1 (centres undefined),51,–,–,–,–,–,82,70
Cc1cc(C)c2c(N)c3cccc(C)c3nc2n1,65,–,–,–,–,–,133,111
COc1ccc2oc(=Nc3cccc(F)c3)c(C(N)=O)cc2c1,39,–,–,–,–,–,–,–
COCCNC(=S)N/N=C/c1ccc([N+](=O)[O-])cc1,–,–,–,–,–,–,·,·
C[C@]12c3[nH]c4cc(-c5ccco5)ccc4c3CCN1C(=O)[C@@H](CC(=O)NCCc1ccccn1)C[C@@H]2C(=O)N1CCCCC1,43,–,–,–,–,–,68,47
Nc1c(C(=O)Nc2cccc(Cl)c2Cl)sc2nc(-c3cccnc3)ccc12,–,–,–,–,–,–,·,·
CCC(C)Sc1cc(-c2nc3ccccn3c2NC2CCCCC2)ccc1OC (centres undefined),34,–,–,–,–,–,87,78
N=c1c(S(=O)(=O)c2ccc(Cl)cc2)cc2c(=O)n3ccccc3nc2n1C1CCCC1,–,–,–,–,–,–,·,·
CN(Cc1cn(-c2ccccc2)nc1-c1cc2ccccc2o1)C(=O)CCC(=O)O,45,–,–,–,–,–,–,–
Cn1c(=O)c(-c2ccccc2)cc2ccccc21,–,–,–,–,–,–,·,·
O=C(c1ccc2c(=O)n(Cc3ccc(Cl)cc3)c(=S)[nH]c2c1)N1CCCC1,–,–,–,–,–,–,·,·
c1ccc(-c2nc3ccccn3c2NCc2ccc3c(c2)OCO3)cc1,–,–,–,–,–,–,·,·
COc1ccc(-c2ccc(C(=O)O)c(=O)[nH]2)cc1,71,–,–,–,–,–,106,81
COc1ccc(NC(=O)c2ccccc2NC(=O)C2CCCCC2C(=O)O)cc1 (centres undefined),–,–,?,–,–,–,·,·
COc1ccc2[nH]c(=O)c(-c3nnn(-c4ccccc4)n3)cc2c1,34,–,–,–,–,–,176,128
CCOC(=O)COc1ccc2c(c1)C(=O)CC1(CCN(C(C)=O)CC1)O2,57.2,–,–,23933,–,–,+,+
COc1ccc(CNCCCC(=O)Nc2c(Cl)ccc(C)c2Cl)cc1OC,–,–,–,–,–,–,·,·
COc1cc(NC(=O)c2ccc(S(=O)(=O)N(C)c3ccccc3)cc2)cc(OC)c1,–,–,–,–,–,–,·,·
c1ccc(C[C@H]2CNCCN2CC2(c3ccccc3)CC2)cc1,–,–,–,–,–,–,·,·
